{
  "source": "the supplement of paper PMC8728848",
  "experiment_in_all_cases": "glycan array binding signal (z-score within array); higher = stronger binding",
  "conditions_in_all_cases": "glycan notation: IUPAC condensed, linker removed",
  "key": {"[1]": {"target": "Fuc(a1-2)Gal(b1-3)GlcNAc(b1-3)[Gal(b1-4)[Fuc(a1-3)]GlcNAc(b1-6)]Gal(b1-4)Glc", "method_in_brief": "(§1)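 Arrays were curated from the Consortium for Functional Glycomics database, 3228 in total, and kept only where the protein sequence was available. Binding is expressed as a within-array Z-score. This score was averaged across arrays of the same protein sequence at different concentrations or buffers and across linkers, and negative values can be read as non-binding.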"}, "[2]": {"target": "Fuc(a1-2)Gal6S(b1-4)GlcNAc", "method_in_brief": "as §1"}, "Fuc(a1-2)[Gal(a1-3)]Gal": {"target": "Fuc(a1-2)[Gal(a1-3)]Gal", "method_in_brief": "as §1"}, "[3]": {"target": "Fuc(a1-2)[Gal(a1-3)]Gal(b1-3)GlcNAc", "method_in_brief": "as §1"}, "[4]": {"target": "Fuc(a1-3)[Gal(b1-4)]GlcNAc(b1-2)Man(a1-3)[Fuc(a1-3)[Gal(b1-4)]GlcNAc(b1-2)Man(a1-6)]Man(b1-4)GlcNAc(b1-4)GlcNAc", "method_in_brief": "as §1"}, "[5]": {"target": "Fuc(a1-3)[Gal(b1-4)]GlcNAc(b1-3)Gal(b1-3)[Fuc(a1-4)]GlcNAc", "method_in_brief": "as §1"}, "Gal(b1-2)Gal": {"target": "Gal(b1-2)Gal", "method_in_brief": "as §1"}, "[6]": {"target": "Gal(b1-4)GlcNAc(b1-2)Man(a1-6)[Man(a1-3)]Man(b1-4)GlcNAc(b1-4)GlcNAc", "method_in_brief": "as §1"}, "[7]": {"target": "Gal(b1-4)GlcNAc(b1-3)Gal(b1-4)Glc", "method_in_brief": "as §1"}, "Gal3S(b1-4)GlcNAc": {"target": "Gal3S(b1-4)GlcNAc", "method_in_brief": "as §1"}, "Gal3S6S(b1-4)GlcNAc": {"target": "Gal3S6S(b1-4)GlcNAc", "method_in_brief": "as §1"}, "GalNAc(a1-3)Gal": {"target": "GalNAc(a1-3)Gal", "method_in_brief": "as §1"}, "[8]": {"target": "GlcNAc(a1-4)Gal(b1-4)GalNAc", "method_in_brief": "as §1"}, "[9]": {"target": "GlcNAc(a1-4)Gal(b1-4)GlcNAc(b1-3)Gal(b1-4)[Fuc(a1-3)]GlcNAc(b1-3)Gal(b1-4)[Fuc(a1-3)]GlcNAc", "method_in_brief": "as §1"}, "[10]": {"target": "GlcNAc(b1-3)Gal(b1-4)GlcNAc", "method_in_brief": "as §1"}, "GlcNAc(b1-3)Man": {"target": "GlcNAc(b1-3)Man", "method_in_brief": "as §1"}, "[11]": {"target": "Man(a1-2)Man(a1-2)Man(a1-6)[Man(a1-3)]Man", "method_in_brief": "as §1"}, "Man(a1-2)Man(a1-3)Man": {"target": "Man(a1-2)Man(a1-3)Man", "method_in_brief": "as §1"}, "[12]": {"target": "Neu5Ac(a2-3)Gal(b1-3)GalNAc6S", "method_in_brief": "as §1"}, "[13]": {"target": "Neu5Ac(a2-3)Gal(b1-4)GlcNAc(b1-3)Gal(b1-4)GlcNAc(b1-3)Gal(b1-4)GlcNAc", "method_in_brief": "as §1"}, "[14]": {"target": "Neu5Ac(a2-6)GlcNAc(b1-4)GlcNAc(b1-4)GlcNAc", "method_in_brief": "as §1"}, "[15]": {"target": "Neu5Ac9Ac(a2-3)Gal(b1-4)GlcNAc", "method_in_brief": "as §1"}, "[16]": {"target": "Neu5Gc(a2-3)Gal(b1-3)GlcNAc", "method_in_brief": "as §1"}},
  "note": "This excerpt belongs to a sample that is enriched for the strongest signals.",
  "data": [
    {"binder": "DETC sTCR (Mus musculus) (protein) LDVYLEPVAKTFTVVAGDPASFYCTVTGGDMKNYHMSWYKKNGTNALFLVYKLNSNSTDGGKSNLKGKINISKNQFILDIQKATMKDAGTYYCGSDIGGSSWDTRQMFFGTGIELFVEPKSQPPAKPSVFIMKNGTNVACLVKDFYPKEVTISLRSSKKIVEFDPAIVISPSGKYSAVKLGQYGDSNSVTCSVQHNSETVHSTDFEPYANSFNNEKLPEPENDTQISEPCSSADLVPRGSTTAPSAQLKKKLQALKKKNAQLKWKLQALKKKLAQHHHHHHDSWISQDQLSFTRRPNKTVHISCKLSGVPLHNTIVHWYQLKEGEPLRRIFYGSVKTYKQDKSHSRLEIDEKDDGTFYLIINNVVTSDEATYYCACWDSSGFHKVFAEGTKLIVIPSDKRLDADISPKPTIFLPSVAETNLHKTGTYLCLLEKFFPDVIRVYWKEKDGNTILDSQEGDTLKTNDTYMKFSWLTVPERAMGKEHRCIVKHENNKGGADQEIFFPSIKKVAVSTKPTTCSSADLVPRGSTTAPSAQLEKELQALEKENAQLEWELQALEKELAQLNDIFEAQKIEW", "values": [
      {"measurement": "glycan array binding signal (z-score)", "setting": "[1]", "value": -0.448},
      {"measurement": "glycan array binding signal (z-score)", "setting": "[2]", "value": 2.96},
      {"measurement": "glycan array binding signal (z-score)", "setting": "Fuc(a1-2)[Gal(a1-3)]Gal", "value": 0.343},
      {"measurement": "glycan array binding signal (z-score)", "setting": "[3]", "value": -0.572},
      {"measurement": "glycan array binding signal (z-score)", "setting": "[4]", "value": -0.52},
      {"measurement": "glycan array binding signal (z-score)", "setting": "[5]", "value": -0.531},
      {"measurement": "glycan array binding signal (z-score)", "setting": "Gal(b1-2)Gal", "value": -0.101},
      {"measurement": "glycan array binding signal (z-score)", "setting": "[6]", "value": 6.38},
      {"measurement": "glycan array binding signal (z-score)", "setting": "[7]", "value": -0.495},
      {"measurement": "glycan array binding signal (z-score)", "setting": "Gal3S(b1-4)GlcNAc", "value": 2.74},
      {"measurement": "glycan array binding signal (z-score)", "setting": "Gal3S6S(b1-4)GlcNAc", "value": -0.25},
      {"measurement": "glycan array binding signal (z-score)", "setting": "GalNAc(a1-3)Gal", "value": -0.71},
      {"measurement": "glycan array binding signal (z-score)", "setting": "[8]", "value": 3.96},
      {"measurement": "glycan array binding signal (z-score)", "setting": "[9]", "value": 5.91},
      {"measurement": "glycan array binding signal (z-score)", "setting": "[10]", "value": -0.215},
      {"measurement": "glycan array binding signal (z-score)", "setting": "GlcNAc(b1-3)Man", "value": -0.035},
      {"measurement": "glycan array binding signal (z-score)", "setting": "[11]", "value": 0.993},
      {"measurement": "glycan array binding signal (z-score)", "setting": "Man(a1-2)Man(a1-3)Man", "value": -0.043},
      {"measurement": "glycan array binding signal (z-score)", "setting": "[12]", "value": 1.09},
      {"measurement": "glycan array binding signal (z-score)", "setting": "[13]", "value": -0.518},
      {"measurement": "glycan array binding signal (z-score)", "setting": "[14]", "value": 5.83},
      {"measurement": "glycan array binding signal (z-score)", "setting": "[15]", "value": 0.262},
      {"measurement": "glycan array binding signal (z-score)", "setting": "[16]", "value": -0.599}
    ]}
  ]
}
